Source: PubChem BioAssay (National Center for Advancing Translational Sciences (NCATS))
EPAC2 ant val – Validation qHTS for antagonist of cAMP-regulated guanine nucleotide exchange factor 4 (EPAC2); Rap guanine nucleotide exchange factor 4 (Homo sapiens), Q8WZA2; EPAC2 Rap1B BODIPY-GDP exchange, fluorescence; Potency, µM (top dose mostly 112 µM), most hits filed as inhibitors; 16,000 tested, 1.7% active; AID 1645886, 2021; also: nearly all actives have a fitted effect of over 40% in size
Target sequence (Q8WZA2 whole entry, looked up): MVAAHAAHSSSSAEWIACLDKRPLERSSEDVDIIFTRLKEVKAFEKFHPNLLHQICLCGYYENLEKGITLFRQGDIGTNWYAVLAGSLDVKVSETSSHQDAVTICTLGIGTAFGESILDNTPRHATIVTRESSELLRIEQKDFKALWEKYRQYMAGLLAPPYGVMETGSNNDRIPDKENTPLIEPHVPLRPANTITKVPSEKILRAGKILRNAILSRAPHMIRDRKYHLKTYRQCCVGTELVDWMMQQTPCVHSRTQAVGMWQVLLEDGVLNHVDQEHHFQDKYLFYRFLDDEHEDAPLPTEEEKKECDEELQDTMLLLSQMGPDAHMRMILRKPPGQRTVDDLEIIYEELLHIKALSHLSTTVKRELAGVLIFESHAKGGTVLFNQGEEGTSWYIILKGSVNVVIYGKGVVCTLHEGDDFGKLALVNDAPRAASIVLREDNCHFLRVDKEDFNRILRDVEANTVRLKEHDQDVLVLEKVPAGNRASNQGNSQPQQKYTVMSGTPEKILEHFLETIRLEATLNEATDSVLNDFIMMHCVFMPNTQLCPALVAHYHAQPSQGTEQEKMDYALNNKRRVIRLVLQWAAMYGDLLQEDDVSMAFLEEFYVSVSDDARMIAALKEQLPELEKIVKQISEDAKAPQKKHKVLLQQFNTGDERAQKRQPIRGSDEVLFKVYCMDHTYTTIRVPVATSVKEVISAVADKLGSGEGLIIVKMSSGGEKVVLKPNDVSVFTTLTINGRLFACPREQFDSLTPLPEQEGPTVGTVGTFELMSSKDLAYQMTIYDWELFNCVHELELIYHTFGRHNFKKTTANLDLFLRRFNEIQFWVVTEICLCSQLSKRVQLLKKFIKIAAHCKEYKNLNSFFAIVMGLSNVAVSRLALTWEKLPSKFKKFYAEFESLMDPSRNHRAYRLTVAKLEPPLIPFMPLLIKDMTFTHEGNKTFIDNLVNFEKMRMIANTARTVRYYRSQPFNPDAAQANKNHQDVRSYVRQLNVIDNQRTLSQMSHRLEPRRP
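Normalized against a 6.5 mM cAMP agonist control, compounds were tested on 100 nM EPAC2 exchanging Rap1B-bound BODIPY-GDP (250 nM) for 50 uM GDP. Fluorescence drop (ex 480, em 540 nm) was tracked at room temperature over 30 min at 5-min intervals.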
EPAC1 agonist – Validation qHTS for agonist of cAMP-regulated guanine nucleotide exchange factor 3 (EPAC1). Rap guanine nucleotide exchange factor 3 (Homo sapiens), O95398. EPAC1 Rap1b BODIPY-GDP exchange, fluorescence. Potency, µM, hits mostly activators. 16,000 tested, 1% active; also: nearly all actives have a fitted effect of over 70% in size
Each line names hits and unclear results; the compound was inactive in the other large screens; ! = not confirmed by another sample. Sampled rows, rich in hits. Any-hit rate of the full collection: about 3.1%. Calls follow the shape of the dose curve; as a rule, active = well fitted curve in the direction sought with a large enough effect; inconclusive = small, poorly fitted or top-dose-only effect, or another doubt; inactive = no such curve, though single readings can be large; an effect the other way counts as inactive or inconclusive.

CN(C)c1ccc(/C=C/c2ccnc3ccc4ccccc4c23)cc1	EPAC2 ant val inconclusive
COc1cc2cc3c4c(cc(OC)c(OC)c4c2cc1OC)CCN3C	EPAC2 ant val 50µM, EPAC1 agonist inconclusive
CC(C)(C)NC(=O)[C@@H]1C[C@@H]2CCCC[C@@H]2CN1C[C@@H](O)[C@H](Cc1ccccc1)NC(=O)[C@H](CC(N)=O)NC(=O)c1ccc2ccccc2n1	EPAC2 ant val inconclusive
COc1ccc2[nH]cc(CCNc3ccnc(-c4ccoc4)n3)c2c1	EPAC2 ant val 89.1µM
COc1ccccc1CNc1nc(-c2cccc(C#N)c2)nc2ccccc12	EPAC1 agonist 100µM
Cc1ccc(F)cc1S(=O)(=O)NCc1nc(N2CCCC2)c2cccc(C)c2n1	none
CC(=O)N[C@@H](C=O)[C@H](O)[C@H](O)[C@@H](O)CO	none
CCN1\C(=C/C=C/C=C/c2sc3ccccc3[n+]2CC)Sc2ccccc21	EPAC2 ant val inconclusive
CN(C)c1ncc2nc(-c3ccc(F)cc3)c(=O)n(Cc3cccs3)c2n1	none
C[n+]1c2cc(N)ccc2cc2ccc(N)cc21 (tested in a mixture with another compound)	EPAC1 agonist 25µM
Cc1cc(N(C)C)c(C)cc1/C=C/c1ccnc2ccccc12	EPAC1 agonist 112µM
O=C(c1cccc(F)c1)N1CCC[C@@]2(CCN(c3cccc(-c4ccccc4)c3)C2)C1	none
CCCCN(CCCC)C(=S)[S-].CCCCN(CCCC)C(=S)[S-].[Zn+2]	none
c1ccc(-c2csc(-c3nc4ccccc4[nH]3)n2)cc1	EPAC1 agonist inconclusive
CCCCCCCCCCCCCC[N+](C)(C)Cc1ccccc1	none
CCCN1CCC(=O)N([C@H](COc2ccccc2)CC(C)C)CC1	none
CCC[C@@]1(CCc2ccccc2)CC(O)=C([C@H](CC)c2cccc(NS(=O)(=O)c3ccc(C(F)(F)F)cn3)c2)C(=O)O1	none (no result: EPAC2 ant val)
COc1ccc2[nH]cc(CCNc3ncnc4ccc(-c5cccc(C#N)c5)cc34)c2c1	none
CCc1cc(C(=O)NCC2Cc3cc(C)cc(-c4cc(C(C)=O)ccc4F)c3O2)n(C)n1 (stereo not given)	EPAC2 ant val inconclusive
COc1cccc(N2[C@@H](CC(C)=O)c3cc(C(F)(F)F)ccc3S2(=O)=O)c1	EPAC2 ant val inconclusive
C1=Cc2ccccc2/C1=C/c1ccc(/C=C2\C=Cc3ccccc32)cc1	EPAC1 agonist inconclusive
CCCCCCCCCC[n+]1ccc(/C=C/c2c[nH]c3ccccc23)c2ccccc21	none
CN(C)CCC=C1c2ccccc2COc2ccccc21	none
CCOC(=O)C[C@H]1c2ccc(C(F)(F)F)cc2S(=O)(=O)N1c1cccc(OC)c1	EPAC2 ant val 45µM
Cc1nc2cnc(Oc3ccccc3)nc2n(Cc2cccs2)c1=O	EPAC2 ant val inconclusive
COCCn1c(=O)c(CCc2ccccc2)nc2cnc(Nc3ccccc3)nc21	none
CC(C)C[C@@H](COc1ccccc1)N1CCN(CCc2ccccc2)CCC1=O	EPAC2 ant val 31.6µM
O=c1c(-c2ccc(F)cc2)nc2cnc(Nc3ccccc3)nc2n1Cc1cccs1	EPAC2 ant val inconclusive, EPAC1 agonist 100µM
C=C1CC[C@H](O)C/C1=C\C=C1/CCC[C@]2(C)[C@@H]([C@H](C)CCCC(C)C)CC[C@@H]12	EPAC2 ant val inconclusive
CCCOC(=O)c1cc(O)c(O)c(O)c1	none
Nc1ncnc2c1ncn2[C@@H]1O[C@H](COP(=O)(O)OP(=O)(O)OP(=O)(O)OP(=O)(O)OC[C@@H]2O[C@H](n3cnc4c(N)ncnc43)[C@@H](O)[C@H]2O)[C@@H](O)[C@H]1O	none
COC(=O)[C@@H]1C[C@@H](NC(=O)c2cccc3c(C)c(C)[nH]c23)CN1Cc1cccc2ccccc12	none
COc1ccc(Oc2ncc3nc(C)c(=O)n(Cc4cccs4)c3n2)cc1	EPAC2 ant val inconclusive, EPAC1 agonist 112µM
CN(C)CCCN1c2ccccc2Sc2ccc(Cl)cc21	none
c1ccc(CCNc2nc(-c3ccccc3)cs2)cc1	EPAC1 agonist 100µM
COC(=O)C1=C(C)NC(COC(N)=O)=C(C(=O)OC(C)C)C1c1cccc(Cl)c1Cl (stereo not given)	EPAC2 ant val 50µM, EPAC1 agonist inconclusive
CCCCCCCC[N+](C)(C)CCCCCCCC	none
O=C(OC[C@H]1O[C@@H](OC(=O)c2cc(O)c(O)c(OC(=O)c3cc(O)c(O)c(O)c3)c2)[C@H](OC(=O)c2cc(O)c(O)c(OC(=O)c3cc(O)c(O)c(O)c3)c2)[C@@H](OC(=O)c2cc(O)c(O)c(OC(=O)c3cc(O)c(O)c(O)c3)c2)[C@@H]1OC(=O)c1cc(O)c(O)c(OC(=O)c2cc(O)c(O)c(O)c2)c1)c1cc(O)c(O)c(OC(=O)c2cc(O)c(O)c(O)c2)c1	EPAC2 ant val 22µM
COC(=O)[C@@]1(C)CCC[C@@]2(C)c3ccc(O)c(C(C)C)c3CCC21 (stereo not given in full)	EPAC2 ant val inconclusive
CCOC(=O)N1CCC(=C2c3ccc(Cl)cc3CCc3cccnc32)CC1	EPAC2 ant val 35µM!
NCCC[C@H](N)CC(=O)N[C@H]1CNC(=O)[C@H]([C@H]2C[C@H](O)N=C(N)N2)NC(=O)C(=CNC(N)=O)NC(=O)[C@H](CO)NC(=O)[C@H](CO)NC1=O	none
COc1ccccc1C(=O)N(Cc1cc2cccc(C)c2nc1N1CCC(O)CC1)C1CC1	none
CC(=O)OC1c2c(ccc3ccc(=O)oc23)OC(C)(C)C1OC(=O)CC(C)C (stereo not given)	EPAC2 ant val 40µM
COc1ccc(-c2ccnc(-n3ncc(C(=O)NCc4cccnc4)c3C3CC3)n2)cc1F	none
CNC(C)CCC=C(C)C (stereo not given)	none
COc1ccc2[nH]cc(CCNc3ncnc4ccc(-c5ccccc5C#N)cc34)c2c1	EPAC1 agonist 112µM
COc1ccc(C[C@@H](C)NC[C@H](O)c2ccc(O)c(NC=O)c2)cc1	none
C/C(=C(\CCO)SS/C(CCO)=C(\C)N(C=O)Cc1cnc(C)nc1N)N(C=O)Cc1cnc(C)nc1N	none
O=C(Nc1ccc(Cl)cc1)Nc1ccc(Cl)c(Cl)c1	EPAC2 ant val inconclusive
COc1ccccc1CNc1nc(-c2cccc(NS(C)(=O)=O)c2)nc2ccccc12	EPAC1 agonist 100µM
CO/N=C(\C(=O)N[C@@H]1C(=O)N2C(C(=O)O)=C(CSc3nc(C)c(CC(=O)O)s3)CS[C@H]12)c1csc(N)n1	none
CCc1oc2ccccc2c1C(=O)c1cc(I)c(O)c(I)c1	EPAC2 ant val 63µM
COC(=O)c1ccccc1-c1cc(C)cc2c1OC(CNC(=O)c1ccn(C)n1)C2 (stereo not given)	EPAC2 ant val inconclusive
Cc1[nH]c2ccccc2c1/C=C/c1ccnc2ccccc12	EPAC1 agonist inconclusive
N=C(N)c1ccc(OCCCOc2ccc(C(=N)N)cc2Br)c(Br)c1	none
CC[C@]1(c2ncc[nH]2)Cc2ccccc2O1	EPAC2 ant val 16µM
COCCn1c(=O)c(-c2ccc(OC)cc2)nc2cnc(Nc3cccc(OC)c3)nc21	EPAC2 ant val inconclusive, EPAC1 agonist 112µM
CC1(C)Oc2ccc3ccc(=O)oc3c2CC1=O	none
